This note sets out measurements from PubChem BioAssay (Tox21).

Experiment [1] can be described thus: qHTS assay to identify small molecule agonists of the hypoxia (HIF-1) signaling pathway (AID 1224846; active means well fitted activation curve with a large enough effect in the signal ratio in the repeat runs, not every such curve was filed as active; the % refers to the signal ratio; further: on the % scale 0 is the no-effect control and ±100 the full control effect). Summed up: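 Steps: seed ME-180 HRE-bla cells (2,000/well, 0.5% dialyzed FBS); incubate 5 hrs at 37C; pin-transfer compounds or DMSO; incubate 17 hrs; add LiveBLAzer B/G substrate CCF4-AM; measure reporter activation by FRET.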
(qHTS replaces the single test concentration by a dilution series.)

The nature of experiment [2]: qHTS assay to identify small molecule agonists of the estrogen related receptor (ERR) signaling pathway from Tox21 library (AID 1224849; calls by dose curve; further: on the % scale 0 is the no-effect control and ±100 the full control effect; nearly all actives have a fitted effect of over 15% in size). The note with it: ERR reporter cell line, ONE-Glo luciferase, 18 h. Summed up: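 Agonist signal is luciferase luminescence from an ERR reporter cell line treated 18 h at 37 C with DMSO-dissolved compounds, read 30 min after ONE-Glo addition at room temperature.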

The nature of experiment [3]: qHTS RealTime-Glo MT Cell Viability Assay in HepG2 cells - 24 hour (AID 1224867). Further: nearly all actives have a fitted effect of over 50% in size. Further: potency means the concentration at half of the fitted maximal effect. Put shortly:
(§1)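 Cells + NanoLuc/prosubstrate dispensed (600 cells/well) → 5 h at 37 C/5% CO2 → compounds in DMSO transferred → 40 h incubation at 37 C, luminescence read at 0, 8, 16, 24, 32, 40 h.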

Experiment [4] in a line: qHTS RealTime-Glo MT Cell Viability Assay in HepG2 cells - 40 hour (AID 1224870). Further: nearly all actives have a fitted effect of over 50% in size. Further: potency means the concentration at half of the fitted maximal effect. Summed up:
(§2)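 HepG2 cells mixed with RealTime-Glo MT reagents (NanoLuc plus cell-permeant prosubstrate) were seeded at 600 cells/well, incubated 5 h at 37 C/5% CO2, then pinned with compounds in DMSO; nonlytic luminescence tracked viability during 40 h treatment.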

Experiment [5] in a line: A CellTox Green Cytotoxicity Assay to monitor cytotoxicity in HEK293 cells - 40 hour (AID 1224871). Further: nearly all actives have a fitted effect of over 45% in size. Further: potency means the concentration at half of the fitted maximal effect. Put shortly: (§3)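 Cytotoxicity was tracked continuously in HEK293 cells by a DNA-binding dye excluded from viable cells. Compounds were transferred in DMSO 5 h after seeding; fluorescence was recorded at intervals up to 40 h.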
The nature of experiment [6]: qHTS RealTime-Glo MT Cell Viability Assay in HepG2 cells - 8 hour (AID 1224873). Further: nearly all actives have a fitted effect of over 55% in size. Further: potency means the concentration at half of the fitted maximal effect. Summed up:
as §2

A short description of experiment [7]: qHTS RealTime-Glo MT Cell Viability Assay in HEK293 cells - 40 hour (AID 1224874). Further: nearly all actives have a fitted effect of over 50% in size. Further: potency means the concentration at half of the fitted maximal effect. On max response: on the % scale 0 is the no-effect control and ±100 the full control effect. The settings on record: RealTime-Glo luminescence; max response: stronger effect = lower value. Put shortly: (§4)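 Nonlytic bioluminescent viability monitoring. HEK293 at 600 cells/well with reagent; 5 h settle; compound transfer by pintool; plates held at 37 C and read at set time points.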

The nature of experiment [8]: A CellTox Green Cytotoxicity Assay to monitor cytotoxicity in HEK293 cells - 24 hour (AID 1224875). Further: nearly all actives have a fitted effect of over 45% in size. Further: potency means the concentration at half of the fitted maximal effect. On activity change: on the % scale 0 is the no-effect control and ±100 the full control effect. Put shortly:
as §3

Experiment [9] in a line: A CellTox Green Cytotoxicity Assay to monitor cytotoxicity in HepG2 cells - 16 hour (AID 1224876). Further: nearly all actives have a fitted effect of over 45% in size. Further: potency means the concentration at half of the fitted maximal effect. Summed up:
(§5)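 Real-time, homogeneous cytotoxicity readout: dead-cell DNA staining by CellTox Green in HepG2 monolayers, fluorescence measured at timed intervals up to 40 h of continuous compound exposure.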

A short description of experiment [10]: qHTS RealTime-Glo MT Cell Viability Assay in HepG2 cells - 32 hour (AID 1224877). Further: nearly all actives have a fitted effect of over 55% in size. Further: potency means the concentration at half of the fitted maximal effect. Summed up:
as §1

The nature of experiment [11]: A CellTox Green Cytotoxicity Assay to monitor cytotoxicity in HepG2 cells - 24 hour (AID 1224878). Further: nearly all actives have a fitted effect of over 45% in size. Further: potency means the concentration at half of the fitted maximal effect. On Cytotoxicity: on the % scale 0 is the no-effect control and ±100 the full control effect. Summed up:
as §5

The nature of experiment [12]: A CellTox Green Cytotoxicity Assay to monitor cytotoxicity in HepG2 cells - 40 hour (AID 1224879). Further: nearly all actives have a fitted effect of over 40% in size. Further: potency means the concentration at half of the fitted maximal effect. Put shortly: as §5
Experiment [13] can be described thus: qHTS RealTime-Glo MT Cell Viability Assay in HEK293 cells - 0 hour (AID 1224880). Summed up:
as §4

Experiment [14] is described as follows: A CellTox Green Cytotoxicity Assay to monitor cytotoxicity in HEK293 cells - 32 hour (AID 1224881). Further: nearly all actives have a fitted effect of over 40% in size. Further: potency means the concentration at half of the fitted maximal effect. Put shortly: as §3
Experiment [15] can be described thus: A CellTox Green Cytotoxicity Assay to monitor cytotoxicity in HepG2 cells - 0 hour (AID 1224882). Further: on the % scale 0 is the no-effect control and ±100 the full control effect; nearly all actives have a fitted effect of over 35% in size. Summed up:
as §5

Experiment [16] is described as follows: qHTS assay to identify small molecule agonists of H2AX - cell viability counter screen (AID 1224847; calls by dose curve; further: potency means the concentration at half of the fitted maximal effect; nearly all actives have a fitted effect of over 30% in size). Put shortly:
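Viability of CHO-K1 (wild type) cells after 3 hr compound exposure was measured by CellTiter-Glo luminescence.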

The nature of experiment [17]: qHTS assay to identify small molecule antagonists of the estrogen related receptor (ERR) signaling pathway from Tox21 library (AID 1224848). Further: nearly all actives have a fitted effect of over 50% in size. Further: potency means the concentration at half of the fitted maximal effect. Summed up: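 Cells: ERR line, 2,000/well; 6 h preincubation 37 C/5% CO2. Cpd in DMSO via pin tool; 18 h, 37 C. ONE-Glo, 30 min RT, luminescence.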
A short description of experiment [18]: qHTS RealTime-Glo MT Cell Viability Assay in HEK293 cells - 32 hour (AID 1224868). Put shortly:
(§6)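 Tox21 10K qHTS, HEK293, 600 cells/well, RealTime-Glo reagent co-dispensed with cells; 5 h preincubation, compound by pintool, 37 C, luminescence at 0–40 h.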

Experiment [19] in a line: qHTS RealTime-Glo MT Cell Viability Assay in HEK293 cells - 16 hour (AID 1224872). Put shortly: as §6
The nature of experiment [20]: A CellTox Green Cytotoxicity Assay to monitor cytotoxicity in HEK293 cells - 0 hour (AID 1224869). Put shortly:
as §3

Setting [21] is: at 92.4 µM (top of the series) unless noted.

Several values for one entry are separate records, joined by “and”; a condition that tells them apart may be missing. Equal values may be shown once. Inconclusive results are not listed. More than one record can exist for a structure, and the calls need not agree. Activity calls are given as the source filed them. Unless noted, the call rests on the fitted dose curve; in most records, active means well fitted curve in the direction sought with a large enough effect in the repeat runs; inconclusive means weak or mixed curves; inactive means no such curve, though single readings can be large; an effect the other way counts as inactive or inconclusive.

On to `CC(C)CCCCCCCOP(=O)(Oc1ccccc1)Oc1ccccc1`, for which the result in [1] was inactive. Besides, the activity change, positive = activation in [2] (setting [21]) is -16.8% (inactive). Moreover, the Potency entry in experiment [3], in [4], in experiment [5], in experiment [6], in [8] and in experiment [9] was “inactive” in each case. Besides, the Potency entry in [10], in experiment [11], in experiment [12], in experiment [13], in experiment [14] and in experiment [15] was “inactive” in each case. Besides, the max response in experiment [7] is -33.6% (inactive).

For `Clc1ccc(COC(Cn2ccnc2)c2ccc(Cl)cc2Cl)cc1` (stereo not drawn), the Potency was 66.6 µM (active) and 56.4 µM (active) in experiment [16]; 20.2 µM (active) and 21.6 µM (active) and 18.8 µM (active) in [17]; 43.5 µM (active) in [3]; 18.2 µM (active) and 24.4 µM (active) and 9.52 µM (active) in experiment [18]; 48.8 µM (active) in experiment [4]; 45.7 µM (active) and 54.7 µM (active) and inactive in experiment [5]. Also, the Potency in experiment [19] is 20.4 µM (active) and 19.4 µM (active); in experiment [6] it was 43.5 µM (active); in experiment [7], 16.2 µM (active) and 24.4 µM (active); in experiment [9] it was 54.7 µM (active); in experiment [10], 48.8 µM (active); in experiment [11], 45.7 µM (active) and 54.7 µM (active). In addition, the Potency in [12] was 45.7 µM (active) and 54.7 µM (active) and 16.9 µM (active); in [14], 45.7 µM (active) and 54.7 µM (active) and inactive. In addition, the activity change, positive = activation was -55.4% (inactive) in [2] (at 42.5 µM (top of the series)); -77.5% (inactive) and -81.9% (inactive) in [2] (at 92.4 µM (top of the series)). In addition, the Potency entry in experiment [13] and in [15] was “inactive” throughout.

Turning to `C[C@@H]1CC[C@@]2(OC1)O[C@H]1[C@@H](O)[C@H]3[C@@H]4CC[C@H]5C[C@@H](O[C@@H]6O[C@H](CO)[C@H](O[C@@H]7O[C@H](CO)[C@@H](O)[C@H](O[C@@H]8OC[C@@H](O)[C@H](O)[C@H]8O)[C@H]7O[C@@H]7O[C@H](CO)[C@@H](O)[C@H](O[C@@H]8O[C@H](CO)[C@@H](O)[C@H](O)[C@H]8O)[C@H]7O)[C@H](O)[C@H]6O)[C@H](O)C[C@]5(C)[C@H]4CC[C@]3(C)[C@H]1[C@@H]2C`, the Potency in experiment [16] is 10.7 µM (active); in experiment [17], 23 µM (active); in [3] it was 20.7 µM (active); in experiment [18], 11.6 µM (active); in experiment [4], 26.1 µM (active); in experiment [5], 3.68 µM (active). The Potency in experiment [19] is 9.25 µM (active); in [6], 16.4 µM (active); in experiment [7], 11.6 µM (active); in experiment [8], 1.31 µM (active); in experiment [9], 13.1 µM (active); in [10], 23.2 µM (active). For the same compound, the Potency in experiment [11] and in experiment [12] was 11.6 µM (active) each time. Also, the activity change, positive = activation in [2] (setting [21]) is -74.6% (inactive). Also, the Potency result in experiment [20] and in experiment [15] was “inactive” throughout.

`Oc1cccc(-c2ccccc2)c1`: the outcome in [1] was inactive. For the same compound, the Potency entry in experiment [17], in experiment [3], in [20], in experiment [4], in experiment [5] and in [6] was “inactive” each time. Further, the Potency entry in experiment [8], in [10], in experiment [11], in [13], in experiment [14] and in experiment [15] was “inactive” each time.

In the case of `CC(C)(c1ccc(O)c(-c2ccccc2)c1)c1ccc(O)c(-c2ccccc2)c1`, the Potency was 25.3 µM (active) in experiment [16]; 24.3 µM (active) in experiment [17]; 49 µM (active) in experiment [3]; 21.9 µM (active) in experiment [18]; 21.9 µM (active) in experiment [19]; 49 µM (active) in experiment [6]. Also, the Potency was 19.5 µM (active) in experiment [7], 49 µM (active) in experiment [11] and 49 µM (active) in experiment [12]. Besides, the activity change, positive = activation in [2] (setting [21]) is -69.8% (inactive). Besides, the Potency result in experiment [20] and in experiment [13] was “inactive” throughout.

As for `CC(C)C1CCC(Cc2ccc(Cl)cc2)C1(O)Cn1cncn1` (stereo not drawn), the Potency was 88.9 µM (active) in [16]; 27 µM (active) in experiment [17]; 43.2 µM (active) in experiment [3]; 12.2 µM (active) in [18]; 48.5 µM (active) in experiment [4]; 24.3 µM (active) in experiment [5]. The Potency in experiment [19] is 12.2 µM (active); in experiment [6], 24.3 µM (active); in [7] it was 10.9 µM (active); in experiment [8], 24.3 µM (active); in [9] it was 48.5 µM (active); in [10] it was 48.5 µM (active). For the same compound, the Potency is 43.2 µM (active) in experiment [11], 43.2 µM (active) in [12] and 34.3 µM (active) in [14]. Besides, in experiment [2] (setting [21]), the activity change, positive = activation was -68.5% (inactive). Also, the Potency entry in experiment [13] and in experiment [15] was “inactive” each time.
